Measured values published in the supplement of paper PMC10849652.
Of roughly 7,900 targets only a part is listed; those with a hit were picked by preference. About 0.6% of all pairs of compound and target were hits.

Each target was assayed with Cc1ncc(-c2ccnc(Nc3ccc(S(C)(=O)=O)cc3)n2)n1C(C)C (assay: log2 fold change, soluble protein after heating vs DMSO (PISA); higher = thermal stabilisation; K562 cells, 10 uM, 30 min; active = over 0.2 and 3.5 SD of the protein, either way, in both replicates (recomputed)).
How it was run: (§1)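 Thermal stability values are relative to control samples and come from duplicates. They are expressed as log2 fold changes. For measurement, K562 cells (2×10^6 cells/mL) received 10 μM compound for 30 min, and aliquots were heated for 3 min over 48°C-58°C, pooled, and extracted at 4°C in PBS with 0.5% NP-40. Soluble protein, the supernatant after 21,000xg for 90 min, was quantified by TMTpro 16plex LC-MS/MS with equalised channel sums.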

Sequence of UniProt P23497 (P23497 whole entry, looked up): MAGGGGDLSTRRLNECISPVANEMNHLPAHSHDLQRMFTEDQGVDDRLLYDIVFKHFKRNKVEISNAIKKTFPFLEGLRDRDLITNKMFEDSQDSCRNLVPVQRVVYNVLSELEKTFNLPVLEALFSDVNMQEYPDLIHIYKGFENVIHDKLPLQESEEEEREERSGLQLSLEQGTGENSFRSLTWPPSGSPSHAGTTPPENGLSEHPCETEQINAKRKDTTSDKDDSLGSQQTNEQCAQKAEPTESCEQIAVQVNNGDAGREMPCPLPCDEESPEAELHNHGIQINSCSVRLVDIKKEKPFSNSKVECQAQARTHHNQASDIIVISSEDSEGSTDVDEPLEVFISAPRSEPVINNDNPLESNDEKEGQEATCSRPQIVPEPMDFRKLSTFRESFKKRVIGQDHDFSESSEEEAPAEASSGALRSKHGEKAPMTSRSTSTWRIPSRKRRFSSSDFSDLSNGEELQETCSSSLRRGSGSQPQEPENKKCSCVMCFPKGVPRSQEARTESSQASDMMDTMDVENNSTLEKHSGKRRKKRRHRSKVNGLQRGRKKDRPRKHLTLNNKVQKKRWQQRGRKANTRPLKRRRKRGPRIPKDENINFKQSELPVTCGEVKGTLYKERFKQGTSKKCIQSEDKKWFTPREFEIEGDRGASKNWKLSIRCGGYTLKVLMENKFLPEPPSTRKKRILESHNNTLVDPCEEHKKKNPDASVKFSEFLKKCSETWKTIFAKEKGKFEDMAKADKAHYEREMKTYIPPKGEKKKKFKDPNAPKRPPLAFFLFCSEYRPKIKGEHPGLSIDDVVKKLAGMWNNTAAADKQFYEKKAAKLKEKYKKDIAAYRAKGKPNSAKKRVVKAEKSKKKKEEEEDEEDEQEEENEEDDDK
Sequence of UniProt Q8NEF9 (Q8NEF9 whole entry, looked up): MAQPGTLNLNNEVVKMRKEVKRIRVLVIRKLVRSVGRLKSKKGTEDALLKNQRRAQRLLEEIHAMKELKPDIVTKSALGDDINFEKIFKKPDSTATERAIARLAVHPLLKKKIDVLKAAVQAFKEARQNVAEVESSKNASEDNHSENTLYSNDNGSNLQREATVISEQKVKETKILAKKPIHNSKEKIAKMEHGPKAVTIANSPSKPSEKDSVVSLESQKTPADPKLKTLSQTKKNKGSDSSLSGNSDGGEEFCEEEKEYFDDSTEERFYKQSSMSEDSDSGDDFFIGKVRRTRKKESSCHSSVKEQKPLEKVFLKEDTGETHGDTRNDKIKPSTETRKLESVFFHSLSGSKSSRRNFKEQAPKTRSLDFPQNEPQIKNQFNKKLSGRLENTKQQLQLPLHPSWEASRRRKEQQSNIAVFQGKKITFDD
Sequence of UniProt Q5JUR7 (Q5JUR7 whole entry, looked up): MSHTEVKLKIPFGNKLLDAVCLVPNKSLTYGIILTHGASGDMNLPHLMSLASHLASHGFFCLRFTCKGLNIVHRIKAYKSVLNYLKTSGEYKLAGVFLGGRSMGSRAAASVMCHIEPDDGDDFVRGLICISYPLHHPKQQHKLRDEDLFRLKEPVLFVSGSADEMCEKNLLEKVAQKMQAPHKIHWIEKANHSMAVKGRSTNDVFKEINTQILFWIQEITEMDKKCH
Sequence of UniProt Q9BYN0 (Q9BYN0 whole entry, looked up): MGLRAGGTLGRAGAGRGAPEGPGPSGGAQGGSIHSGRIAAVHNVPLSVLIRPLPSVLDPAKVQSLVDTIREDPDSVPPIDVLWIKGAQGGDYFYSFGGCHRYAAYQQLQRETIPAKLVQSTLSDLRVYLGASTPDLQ
Sequence of UniProt Q8N1S5 (Q8N1S5 whole entry, looked up): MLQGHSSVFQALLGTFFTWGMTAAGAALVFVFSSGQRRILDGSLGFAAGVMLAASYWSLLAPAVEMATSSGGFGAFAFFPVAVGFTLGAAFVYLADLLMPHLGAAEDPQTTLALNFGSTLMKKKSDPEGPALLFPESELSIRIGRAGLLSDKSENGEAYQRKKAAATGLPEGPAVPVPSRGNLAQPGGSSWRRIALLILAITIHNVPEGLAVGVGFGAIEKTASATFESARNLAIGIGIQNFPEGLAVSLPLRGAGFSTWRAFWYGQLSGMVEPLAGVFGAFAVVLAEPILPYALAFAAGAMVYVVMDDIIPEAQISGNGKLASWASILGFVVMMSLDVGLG
Sequence of UniProt P08579 (P08579 whole entry, looked up): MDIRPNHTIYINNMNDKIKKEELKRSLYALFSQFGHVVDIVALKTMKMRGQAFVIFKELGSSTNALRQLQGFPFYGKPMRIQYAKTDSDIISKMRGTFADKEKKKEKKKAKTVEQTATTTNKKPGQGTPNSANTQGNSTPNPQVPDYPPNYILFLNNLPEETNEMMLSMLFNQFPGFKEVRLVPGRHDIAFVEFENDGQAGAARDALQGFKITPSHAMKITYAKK
Sequence of UniProt Q96BZ9 (Q96BZ9 whole entry, looked up): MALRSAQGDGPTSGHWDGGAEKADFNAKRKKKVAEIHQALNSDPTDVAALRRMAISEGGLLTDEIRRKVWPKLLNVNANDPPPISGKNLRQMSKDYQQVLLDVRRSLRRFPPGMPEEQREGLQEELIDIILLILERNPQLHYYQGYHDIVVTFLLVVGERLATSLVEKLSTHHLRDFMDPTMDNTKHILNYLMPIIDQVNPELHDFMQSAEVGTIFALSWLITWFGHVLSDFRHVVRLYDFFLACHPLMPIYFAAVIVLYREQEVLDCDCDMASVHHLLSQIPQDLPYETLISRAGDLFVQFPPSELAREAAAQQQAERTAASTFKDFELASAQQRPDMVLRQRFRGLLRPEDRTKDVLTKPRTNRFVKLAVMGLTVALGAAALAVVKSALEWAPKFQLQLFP
Sequence of UniProt Q9Y5M8 (Q9Y5M8 whole entry, looked up): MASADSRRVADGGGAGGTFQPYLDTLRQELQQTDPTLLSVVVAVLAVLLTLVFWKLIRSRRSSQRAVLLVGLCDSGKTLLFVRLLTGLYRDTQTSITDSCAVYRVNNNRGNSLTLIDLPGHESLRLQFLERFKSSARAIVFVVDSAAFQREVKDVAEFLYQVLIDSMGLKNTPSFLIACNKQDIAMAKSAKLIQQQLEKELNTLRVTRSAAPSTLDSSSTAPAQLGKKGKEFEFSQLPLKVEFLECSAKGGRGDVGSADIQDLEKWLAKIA
Sequence of UniProt Q9UMY4 (Q9UMY4 whole entry, looked up): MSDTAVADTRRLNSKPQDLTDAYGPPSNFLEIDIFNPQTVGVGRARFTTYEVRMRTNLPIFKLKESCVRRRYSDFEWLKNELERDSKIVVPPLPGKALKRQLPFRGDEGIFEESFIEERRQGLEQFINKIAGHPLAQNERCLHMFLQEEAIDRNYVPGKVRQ
Sequence of UniProt Q96CW6 (Q96CW6 whole entry, looked up): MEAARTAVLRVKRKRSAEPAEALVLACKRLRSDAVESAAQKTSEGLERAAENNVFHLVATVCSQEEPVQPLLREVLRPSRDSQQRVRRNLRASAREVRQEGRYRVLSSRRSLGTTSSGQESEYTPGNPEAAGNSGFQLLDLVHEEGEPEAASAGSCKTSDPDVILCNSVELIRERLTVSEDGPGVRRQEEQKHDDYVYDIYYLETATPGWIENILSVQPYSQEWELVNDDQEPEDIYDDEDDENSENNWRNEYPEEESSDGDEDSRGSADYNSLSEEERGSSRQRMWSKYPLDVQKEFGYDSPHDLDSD
Sequence of UniProt Q8IWA5 (Q8IWA5 whole entry, looked up): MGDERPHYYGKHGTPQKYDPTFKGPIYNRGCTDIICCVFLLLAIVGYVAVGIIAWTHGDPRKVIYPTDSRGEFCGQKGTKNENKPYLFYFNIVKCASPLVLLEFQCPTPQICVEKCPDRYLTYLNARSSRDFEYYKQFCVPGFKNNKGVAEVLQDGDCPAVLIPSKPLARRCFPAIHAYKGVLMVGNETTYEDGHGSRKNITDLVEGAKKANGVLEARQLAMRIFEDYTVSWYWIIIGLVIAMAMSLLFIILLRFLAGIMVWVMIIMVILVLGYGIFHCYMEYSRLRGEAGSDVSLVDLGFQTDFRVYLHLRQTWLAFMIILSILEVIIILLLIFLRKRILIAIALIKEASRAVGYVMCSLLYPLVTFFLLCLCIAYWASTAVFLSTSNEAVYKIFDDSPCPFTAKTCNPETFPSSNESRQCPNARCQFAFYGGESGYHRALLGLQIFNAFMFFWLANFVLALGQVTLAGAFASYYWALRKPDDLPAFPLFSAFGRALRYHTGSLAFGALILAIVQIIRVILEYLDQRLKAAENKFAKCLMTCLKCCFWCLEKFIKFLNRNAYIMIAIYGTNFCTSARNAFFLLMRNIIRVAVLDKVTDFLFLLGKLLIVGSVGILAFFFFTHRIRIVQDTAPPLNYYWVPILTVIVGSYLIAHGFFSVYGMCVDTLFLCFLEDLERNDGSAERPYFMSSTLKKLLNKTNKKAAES
Sequence of UniProt Q9NRS6 (Q9NRS6 whole entry, looked up): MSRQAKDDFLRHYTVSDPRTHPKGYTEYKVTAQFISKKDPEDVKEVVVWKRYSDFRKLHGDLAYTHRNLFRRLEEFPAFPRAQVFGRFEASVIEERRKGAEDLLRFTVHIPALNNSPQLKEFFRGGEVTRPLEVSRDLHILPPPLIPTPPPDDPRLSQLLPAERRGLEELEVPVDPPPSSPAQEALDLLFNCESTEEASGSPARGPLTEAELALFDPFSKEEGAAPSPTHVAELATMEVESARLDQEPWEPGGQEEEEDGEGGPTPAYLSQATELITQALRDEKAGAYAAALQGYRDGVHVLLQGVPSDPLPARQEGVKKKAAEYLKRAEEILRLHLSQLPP
Sequence of UniProt Q9H5Q4 (Q9H5Q4 whole entry, looked up): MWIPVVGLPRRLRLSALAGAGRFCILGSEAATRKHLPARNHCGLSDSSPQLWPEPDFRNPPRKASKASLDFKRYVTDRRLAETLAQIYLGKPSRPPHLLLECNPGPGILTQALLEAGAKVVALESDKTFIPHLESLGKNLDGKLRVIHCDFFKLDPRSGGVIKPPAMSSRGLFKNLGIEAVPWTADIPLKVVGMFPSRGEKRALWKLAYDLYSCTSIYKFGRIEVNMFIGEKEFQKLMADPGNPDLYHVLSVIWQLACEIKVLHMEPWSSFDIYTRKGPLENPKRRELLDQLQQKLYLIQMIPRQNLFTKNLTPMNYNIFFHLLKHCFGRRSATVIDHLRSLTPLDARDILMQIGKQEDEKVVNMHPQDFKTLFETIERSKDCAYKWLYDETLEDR

log2 fold change, inactive:
SMAP (UniProt O00193) -0.011
TGFBR1 isoform 2 (UniProt P36897) 0.007
SLC7A6OS (UniProt Q96CW6) -0.031
TK1 (UniProt P04183) -0.036
TACC2 (UniProt O95359) 0.008
TEX30 (UniProt Q5JUR7) -0.016
TATDN2 (UniProt Q93075) -0.043
STK11IP (UniProt Q8N1F8) 0.051
SRXN1 (UniProt Q9BYN0) 0.093
SSRP1 (UniProt Q08945) -0.075
STK38L (UniProt Q9Y2H1) -0.03
TAF9 (UniProt Q16594) -0.086
SP1 (UniProt P08047) -0.02
SRPRB (UniProt Q9Y5M8) 0.121
SLC38A7 (UniProt Q9NVC3) -0.053
SP100 isoform 4 (UniProt P23497) -0.057
TK1 (UniProt K7ERV3) -0.076
SLC44A2 isoform 2 (UniProt Q8IWA5) 0.068
TBC1D20 isoform 3 (UniProt Q96BZ9) 0.033
SRSF6 (UniProt Q13247) 0.095
SPIRE1 (UniProt Q08AE8) -0.046
SRC isoform 2 (UniProt P12931) -0.136
SMG1 (UniProt Q96Q15) -0.015
SRCAP (UniProt Q6ZRS2) -0.007
SNRPB2 (UniProt P08579) 0.135
STARD3 (UniProt Q14849) 0.068
SNX15 (UniProt Q9NRS6) 0.002
TIAL1 isoform 2 (UniProt Q01085) 0.074
TENT5C (UniProt Q5VWP2) 0.005
SLC39A11 (UniProt Q8N1S5) 0.248
TFB2M (UniProt Q9H5Q4) 0.009
SSBP4 (UniProt Q9BWG4) 0.053
SYNE1 (UniProt Q8NF91) -0.074
SRFBP1 (UniProt Q8NEF9) -0.066
STRN (UniProt O43815) -0.008
SYNE2 isoform 2 (UniProt Q8WXH0) -0.069
SNX12 isoform 1 (UniProt Q9UMY4) -0.191

What follows are targets tested with Cn1cc(-c2ccc3c(c2)CCN3C(=O)Cc2cccc(C(F)(F)F)c2)c2c(N)ncnc21 in the same assay as above.
How it was run: as §1

log2 fold change, inactive:
SMAP (UniProt O00193) 0.005
TGFBR1 isoform 2 (UniProt P36897) -0.046
SLC7A6OS (UniProt Q96CW6) 0.026
TK1 (UniProt P04183) 0.015
TACC2 (UniProt O95359) -0.001
TEX30 (UniProt Q5JUR7) 0.084
TATDN2 (UniProt Q93075) -0.059
STK11IP (UniProt Q8N1F8) -0.068
SRXN1 (UniProt Q9BYN0) 0.134
SSRP1 (UniProt Q08945) 0.03
STK38L (UniProt Q9Y2H1) -0.122
TAF9 (UniProt Q16594) -0.12
SP1 (UniProt P08047) -0.018
SRPRB (UniProt Q9Y5M8) 0.076
SLC38A7 (UniProt Q9NVC3) -0.005
SP100 isoform 4 (UniProt P23497) 0.02
TK1 (UniProt K7ERV3) 0.176
SMARCA4 (UniProt P51532) -0.036
SLC44A2 isoform 2 (UniProt Q8IWA5) 0.084
TBC1D20 isoform 3 (UniProt Q96BZ9) 0.121
SRSF6 (UniProt Q13247) -0.251
SPIRE1 (UniProt Q08AE8) -0.155
SRC isoform 2 (UniProt P12931) 0.008
SMG1 (UniProt Q96Q15) -0.035
SRCAP (UniProt Q6ZRS2) -0.061
SNRPB2 (UniProt P08579) -0.116
STARD3 (UniProt Q14849) 0.119
SNX15 (UniProt Q9NRS6) -0.046
TIAL1 isoform 2 (UniProt Q01085) 0.009
TENT5C (UniProt Q5VWP2) -0.286
SLC39A11 (UniProt Q8N1S5) 0.128
TFB2M (UniProt Q9H5Q4) 0.012
SYNE1 (UniProt Q8NF91) 0.079
SRFBP1 (UniProt Q8NEF9) -0.163
STRN (UniProt O43815) 0.022
SYNE2 isoform 2 (UniProt Q8WXH0) 0.153
SNX12 isoform 1 (UniProt Q9UMY4) 0.038
